Screens (PubChem)
The list is not random: actives were taken first. Their share in the collection is about 12%.
Sfp inh: inhibitors of Bacillus subtilis Sfp phosphopantetheinyl transferase; Q9F4F7; Biochemical Sfp PPTase activity, qHTS; Potency, µM, most hits filed as inhibitors; 310,000 tested, 3.5% active;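 also: the enzyme is Sfp with the accession as filed and its product quenches rhodamine fluorescence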
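Reaction rates are the 30-min fluorescence difference (ex 525, em 598 nm) in wells containing 15 nM Sfp, 5 uM rhodamine-CoA and 12.5 uM BHQ-2-YbbR at pH 7.6 with 10 mM MgCl2.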
PLK1 PBD inh: blocks phosphopeptide binding to human PLK1 polo-box domain. P53350. Plk1 PBD binding of FITC phosphopeptide, fluorescence polarization. Potency, µM, hits mostly inhibitors. 360,000 tested, 2.8% active; also: series mostly up to about 57 µM; nearly all actives have a fitted effect of over 65% in size
Target sequence (P53350 whole entry, looked up, the tested form may be a part): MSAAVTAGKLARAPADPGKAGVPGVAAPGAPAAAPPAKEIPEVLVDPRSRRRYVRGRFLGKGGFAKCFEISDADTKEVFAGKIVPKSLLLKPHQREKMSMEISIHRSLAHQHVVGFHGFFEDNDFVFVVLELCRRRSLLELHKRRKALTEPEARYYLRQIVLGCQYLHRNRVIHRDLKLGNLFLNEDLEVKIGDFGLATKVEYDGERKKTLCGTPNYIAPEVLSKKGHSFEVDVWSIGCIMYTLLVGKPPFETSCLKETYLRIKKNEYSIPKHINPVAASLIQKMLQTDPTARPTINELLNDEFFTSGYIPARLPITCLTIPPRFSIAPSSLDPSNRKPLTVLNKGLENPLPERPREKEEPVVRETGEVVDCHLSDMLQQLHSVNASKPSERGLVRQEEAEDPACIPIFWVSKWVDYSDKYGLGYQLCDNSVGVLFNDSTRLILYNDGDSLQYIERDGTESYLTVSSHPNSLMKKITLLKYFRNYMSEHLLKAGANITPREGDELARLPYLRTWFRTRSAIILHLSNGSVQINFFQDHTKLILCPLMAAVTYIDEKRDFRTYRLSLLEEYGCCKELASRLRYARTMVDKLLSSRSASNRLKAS
RORg inh: inhibitors of mouse ROR gamma transcriptional activity; Potency, µM (titrated, usually from 53.6 µM), most hits filed as inhibitors; 310,000 tested, 5.4% active; P51450; Drosophila S2 Gal4-RORgamma UAS-luciferase reporter, 20 h; AID 2551; also: nearly all actives have a fitted effect of over 60% in size
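Compounds are pin-transferred onto Drosophila Schneider cells expressing a copper-inducible Gal4–ROR gamma transactivation domain fusion. After 1 hr, copper sulfate is added to 700 uM final; luciferase is read 20 hr later.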
VP16 counter: counter-screen for ROR gamma inhibitors: Gal4-VP16 reporter; Potency, µM (doses to about 53.6 µM), usual class: inhibitors; 310,000 tested, 3.5% active; Drosophila S2 Gal4-VP16 UAS-luciferase, luminescence, 20 h;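 also: Gal4-VP16 expression switched on by copper sulfate through the metallothionein promoter; nearly all actives have a fitted effect of over 50% in size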
ALDH1A1 block: blocks purified human ALDH1A1 activity. P00352. Purified ALDH1A1, NADH fluorescence, propionaldehyde substrate. Potency, µM (series often up to 75.3 µM), hits mostly inhibitors. 220,000 tested, 7.3% active. AID 1030; active = well fitted inhibition curve with a large enough effect, not every such curve was filed as active; inconclusive = small, poorly fitted or top-dose-only effect, or another doubt; inactive = no such curve, though single readings can be large or run the other way
A number is an active result; 0 = inactive; ? = inconclusive; - = no result given; [ ] = dose if it differs, or a comment. Unless noted, calls follow the shape of the dose curve; as a rule, active = well fitted curve in the direction sought with a large enough effect; inconclusive = small, poorly fitted or top-dose-only effect, or another doubt; inactive = no such curve, though single readings can be large; an effect the other way counts as inactive or inconclusive.

SMILES	Sfp inh	PLK1 PBD inh	RORg inh	VP16 counter	ALDH1A1 block
COc1ccc2cc(-c3[nH]ncc3CN3CCCC3c3nonc3C)ccc2c1 (stereo not drawn)	0	0	0	0	0
O=C(Nc1ccc2nc3n(c(=O)c2c1)CCCCC3)C(=O)N1CCN(c2ccc(F)cc2)CC1	0	6.7µM	0	0	-
CCC(C(=O)NC1CCCC1)N(Cc1ccco1)C(=O)CNS(=O)(=O)c1ccccc1 (stereo not drawn)	0	0	0	0	-
COc1cc(C(=O)NC(=S)NNC(=O)[C@H]2C[C@@H]2c2ccccc2)cc(OC)c1OC	0	0	11µM	0	0
CCN(CC)S(=O)(=O)c1ccc(N2CCOCC2)c(NC(=O)COc2ccc(Cl)cc2)c1	0	0	0	0	-
CCCCCCCCN1C(=O)[C@H](CC(=O)N2CCSCC2)C[C@@]2(C(=O)OC)CCCCC=C12	-	0	-	-	-
COc1cccc(-c2ccc3ncnc(N(C)C)c3c2)c1	?	-	0	0	0
Cc1ccc(C(C)(C)NC(=O)C2CCC(=O)N(CC3CCCCC3)C2)cc1 (stereo not drawn)	0	26.7µM	0	0	-
CC1(C)C(N(O)C(=O)Nc2ccc(Cl)cc2)N(c2ccc(Cl)cc2)C(=O)N1CC(=O)NN (stereo not drawn)	100µM	0	0	0	0
COc1ccc(/C=N/Nc2nnc(C)n2N)cc1OC	0	0	11µM	?	0
CCCNC(=O)c1cc(C2CCCCN2C(=O)CCCc2ccccc2)on1 (stereo not drawn)	-	0	-	-	-
COc1cc(/C=N/n2c(-c3ccccc3)n[nH]c2=S)ccc1O	0	0	0	0	25.1µM
COc1cc(N)c(Cl)cc1C(=O)N[C@H]1CCN(CCCOc2ccc(F)cc2)C[C@@H]1OC	0	-	0	0	0
CCNc1nc(SC(C(C)=O)C(C)=O)nc(N(C)C)n1	0	0	5µM	0	0
C=C(C)CN=c1scc(C)n1/N=C/c1ccco1	0	0	?	0	0
O=S(=O)(c1ccc(F)cc1)N1CCN(CC(O)COc2ccccc2F)CC1 (stereo not drawn)	56µM	0	0	0	-
COc1ccc(CC(=O)NC2CCN(Cc3nnnn3C(C)(C)C)CC2)cc1OC	0	0	0	0	25.1µM
Cc1ccc(NC(=O)c2ccc(-c3nn(C)c(=O)c4ccccc34)cc2)cc1	79µM	0	0	0	0
C[C@@H]1CN2[C@H](c3ccc(Br)cc3)[C@H](C)CC[C@H]2C(=O)O1	0	-	0[10 µM]	0[10 µM]	?
COc1ccc(N2C(=O)CC(Sc3nc(C)c4c(n3)CCCC4)C2=O)cc1 (stereo not drawn)	0	0	0	0	?
O=C(O)CC12C[C@H]3C[C@@H](CC(O)(C3)C1)C2	-	-	-	-	0[13.5 µM]
C#CCNC(=O)C[C@@H]1C[C@@]2(C(=O)OCC)CCCC=C2N(CCC2=CCCCC2)C1=O	-	0	-	-	-
O=C1[C@@H]2[C@H](C(=O)N1O)[C@H]1C=C[C@@H]2C1	0	0	0	0	0.631µM
Cc1sc2nc(CN3CCCC3)nc(N3CCN(S(=O)(=O)c4cccc(F)c4)CC3)c2c1C	-	0	-	-	-
CCOc1cccc(-c2c(C(=O)N/N=C/c3cccs3)nnn2-c2nonc2N)c1	0	0	7.1µM	11µM	-
SMILES	Sfp inh	PLK1 PBD inh	RORg inh	VP16 counter	ALDH1A1 block
Nc1nc2cc(Cl)ccc2cc1C(=O)NCCCc1ccccc1	-	0	-	-	-
CN(Cc1ccccc1)C(=O)CC(=O)N(C)Cc1ccccc1	0	0	0	0	-
Cc1ccc(S(=O)(=O)N2[C@@H](c3cccc(Cl)c3)C(C(=O)O)=CC[C@H]2c2cccc(Cl)c2)cc1	-	27µM	-	-	-
CC1CCC(NC(=O)c2cc(S(=O)(=O)N3CCCCC3)ccc2N2CCOCC2)CC1 (stereo not drawn)	-	0	-	-	-
Cc1ccc(/C=C2\CCC(C3CCCC3)C2=O)cc1 (stereo not drawn)	0	0	0	?	0
O=C(CN(C(=O)CNC(=O)c1ccco1)c1ccc2c(c1)OCO2)NC1CCCCC1	0	0	0[10 µM]	0	?
CCn1c(C)cc(C(=O)CSc2nnc(C3CC3)n2C2CC2)c1C	-	0	-	-	-
O=C(O)/C=C\C=C/c1ccc2c(c1)OCO2	-	-	-	-	0[13.5 µM]
CCN(CC)S(=O)(=O)c1cccc(NC(=O)CNc2cccc(S(=O)(=O)N3CCOCC3)c2)c1	-	0	-	-	-
CCOC(=O)[C@@H]1[C@H]2COc3ccccc3[C@@H]2N2C(=O)N(c3ccc(F)cc3)C(=O)[C@@]12C	0	0	13µM	0	-
O=C1C2C3C=CC(C3=C3CCCCC3)C2C(=O)N1Cc1ccccc1 (stereo not drawn)	0	0	?	?	6.3µM
Cc1ccccc1C(=O)NC(=S)Nc1ccc(N2CCOCC2)cc1	0	?	20µM	?	?
CS(=O)(=O)N1CCC(C(=O)NCc2ccc(Cl)cc2)CC1	0	0	0	0	-
CN1CCN(c2ccc(S(=O)(=O)N3CCCCC3)cc2NC(=O)c2ccc3ccccc3c2)CC1	40µM	0	11µM	8.9µM	0
CO[C@H]1COC(=O)[C@H](C)COC(=O)[C@@H](Cc2ccccc2)NC(=O)C/C=C\[C@H]1C	0	-	0[10 µM]	0[10 µM]	0[13.5 µM]
Cn1c2ccc(F)cc2c2ncn(Cc3ccco3)c(=O)c21	50µM	0	?	0	?
ClCc1nnc(-c2ccccc2)o1	0	0	0[10 µM]	?	7.9µM
Cn1c(=O)c2[nH]c(COCc3nc4c([nH]3)c(=O)n(C)c(=O)n4C)nc2n(C)c1=O	-	-	-	-	0[13.5 µM]
CCNCCCNCCCCNCCCNCC	0	-	0	0	0
O=C(O)CCCn1c(O)c(C=C2N=c3ccccc3=N2)sc1=S	0	0	0	?	-
S=C(NCCc1cccc(Cl)c1)NC1CCCCC1	0	0	4.47µM	5.62µM	-
CC(=O)Nc1ccc(CNc2nc3cc(-c4ccsc4)sc3c(=O)n2C)cc1	-	0	-	-	-
CC1=NN(C(N)=S)C(=O)C1N=Nc1ccc(Cl)cc1 (stereo not drawn)	0	13.4µM	0.398µM	1.12µM	-
Cc1cccc(N2C(=O)C3CCCN3C2=S)c1 (stereo not drawn)	0	13µM	0	0	-
O=S1(=O)CCN(C2CC2)CC1	-	0	-	-	-
SMILES	Sfp inh	PLK1 PBD inh	RORg inh	VP16 counter	ALDH1A1 block
Cc1ccc(OC(=O)CCC(=O)Nc2ccc(C(N)=O)cc2)cc1	-	0	-	-	-
O=C(NCCN1CCCCC1)c1ccc(I)cc1	0	-	0	0	0
C/C(=N\NC(N)=O)c1cc(Cl)cc(Cl)c1O	0	0	0.89µM	10µM	-
CC1=C(C(=O)N(C(C)C)C(C)C)CC(CC(=O)NCCN2CCOCC2)C(=O)N1CCCN1CCCC1=O (stereo not drawn)	-	0	-	-	-
O=C(/C=C/c1ccncc1)c1ccc2c(c1)OCCO2	0	0	4µM	5µM	0.89µM
O=C(OCC(=O)N1CCN(C(=O)c2ccco2)CC1)c1cccc(F)c1	-	0	-	-	-
FC(F)(F)c1ccccc1-c1ccc2ncnc(NCCN3CCOCC3)c2c1	0	-	0	0	0
